# Measurements: the supplement of paper PMC11732987, “Enantioselective OTUD7B fragment discovery through chemoproteomics screening and high-throughput optimisation” (Communications Chemistry, 2025)
# Values without a mark were called inactive.
# How the values were obtained:
# Experiment in all cases: log2 ratio of Biotin-Ahx-Ub-VS probe labelling (fragment/DMSO); higher = less target engagement (more negative = stronger competition), active = hit call of the paper (q ≤ 0.05, log2 ratio ≤ -1)
# Conditions in all cases: compound concentration: 200 uM; treatment time: 3 h
# ALG13 = target: T1, ALG13 (UniProt Q9NP73)
# T1 sequence (whole entry): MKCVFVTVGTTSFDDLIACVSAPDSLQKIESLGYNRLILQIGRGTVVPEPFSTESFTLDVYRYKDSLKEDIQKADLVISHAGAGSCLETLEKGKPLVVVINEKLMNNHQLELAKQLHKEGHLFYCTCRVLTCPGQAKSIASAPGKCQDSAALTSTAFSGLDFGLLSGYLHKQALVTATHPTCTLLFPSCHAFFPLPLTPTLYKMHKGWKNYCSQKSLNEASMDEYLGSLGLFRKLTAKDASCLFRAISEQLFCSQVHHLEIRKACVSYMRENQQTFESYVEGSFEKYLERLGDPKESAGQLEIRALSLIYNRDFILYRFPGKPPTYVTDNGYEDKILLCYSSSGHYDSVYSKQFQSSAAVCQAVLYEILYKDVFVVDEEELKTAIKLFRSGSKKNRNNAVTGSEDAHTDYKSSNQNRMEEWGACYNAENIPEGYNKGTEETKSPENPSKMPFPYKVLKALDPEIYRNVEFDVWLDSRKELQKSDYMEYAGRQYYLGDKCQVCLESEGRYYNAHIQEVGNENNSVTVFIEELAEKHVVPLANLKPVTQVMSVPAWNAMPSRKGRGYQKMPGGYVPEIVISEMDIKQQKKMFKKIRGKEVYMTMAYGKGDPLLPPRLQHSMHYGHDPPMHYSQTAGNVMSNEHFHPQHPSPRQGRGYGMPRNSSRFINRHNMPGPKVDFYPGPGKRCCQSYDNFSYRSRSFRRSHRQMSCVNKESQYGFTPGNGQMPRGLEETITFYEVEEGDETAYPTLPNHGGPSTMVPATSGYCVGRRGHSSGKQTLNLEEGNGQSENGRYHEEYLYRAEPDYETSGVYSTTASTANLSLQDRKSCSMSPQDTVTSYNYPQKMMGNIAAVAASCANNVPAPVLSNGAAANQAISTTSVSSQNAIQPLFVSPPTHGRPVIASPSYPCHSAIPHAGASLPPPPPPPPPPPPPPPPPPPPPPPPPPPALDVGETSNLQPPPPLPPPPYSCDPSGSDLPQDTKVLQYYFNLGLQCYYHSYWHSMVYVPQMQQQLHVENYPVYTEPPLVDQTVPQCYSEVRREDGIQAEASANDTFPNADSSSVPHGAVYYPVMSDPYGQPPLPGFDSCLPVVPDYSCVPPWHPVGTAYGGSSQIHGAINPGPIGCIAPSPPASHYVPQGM
# How it was run: (§1)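 Fragment (200 µM) or vehicle was incubated for 3 h with triplicate HEK293T lysate samples of 495 µg, which were then treated with Biotin-Ahx-Ub-VS at 0.5 µM final for 1 h. Labelled DUBs were enriched on NeutrAvidin, digested with LysC and trypsin, and analysed by diaPASEF LC-MS/MS. Values are average log2 fragment/vehicle ratios from an unpaired t-test on global-median-normalised Spectronaut label-free quantities, using proteins with ≥2 unique peptides.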
# ATXN3 = ATXN3 (UniProt P54252)
# How it was run: as §1
# BAP1 = target: T2, BAP1 (UniProt Q92560)
# T2 sequence (whole entry): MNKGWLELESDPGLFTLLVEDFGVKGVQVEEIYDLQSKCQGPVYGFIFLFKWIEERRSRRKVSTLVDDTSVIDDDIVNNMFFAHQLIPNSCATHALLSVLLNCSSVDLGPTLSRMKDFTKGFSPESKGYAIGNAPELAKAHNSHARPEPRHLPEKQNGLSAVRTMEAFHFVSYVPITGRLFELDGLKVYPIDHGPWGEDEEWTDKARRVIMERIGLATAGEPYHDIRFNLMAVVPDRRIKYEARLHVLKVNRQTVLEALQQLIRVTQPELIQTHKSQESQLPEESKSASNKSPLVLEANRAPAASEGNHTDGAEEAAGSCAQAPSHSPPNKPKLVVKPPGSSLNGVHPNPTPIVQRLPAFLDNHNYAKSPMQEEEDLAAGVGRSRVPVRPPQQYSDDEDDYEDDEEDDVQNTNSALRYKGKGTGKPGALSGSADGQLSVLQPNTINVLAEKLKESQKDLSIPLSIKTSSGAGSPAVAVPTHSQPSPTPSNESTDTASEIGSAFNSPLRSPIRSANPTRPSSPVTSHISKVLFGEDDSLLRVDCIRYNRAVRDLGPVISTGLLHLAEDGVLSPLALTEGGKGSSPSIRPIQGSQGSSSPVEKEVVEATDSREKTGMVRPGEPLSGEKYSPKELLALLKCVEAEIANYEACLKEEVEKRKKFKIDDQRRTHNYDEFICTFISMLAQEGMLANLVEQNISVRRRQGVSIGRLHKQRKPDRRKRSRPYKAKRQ
# How it was run: as §1
# EIF3F = EIF3F (UniProt O00303)
# How it was run: as §1
# EIF3H = EIF3H (UniProt O15372)
# How it was run: as §1
# FAM105A = target: T3, FAM105A (UniProt Q9NUU6)
# T3 sequence (whole entry): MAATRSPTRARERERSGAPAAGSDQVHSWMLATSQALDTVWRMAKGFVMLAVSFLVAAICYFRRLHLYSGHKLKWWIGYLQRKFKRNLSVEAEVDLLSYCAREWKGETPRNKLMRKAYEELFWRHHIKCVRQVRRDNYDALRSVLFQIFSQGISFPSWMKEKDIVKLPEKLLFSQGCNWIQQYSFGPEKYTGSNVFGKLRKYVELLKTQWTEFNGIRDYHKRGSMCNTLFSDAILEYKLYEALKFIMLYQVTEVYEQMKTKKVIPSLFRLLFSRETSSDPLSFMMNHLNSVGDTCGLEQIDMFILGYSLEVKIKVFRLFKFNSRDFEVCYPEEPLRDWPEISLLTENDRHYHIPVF
# How it was run: as §1
# OTUB1 = OTUB1 (UniProt Q96FW1)
# How it was run: as §1
# OTUD4 = target: T4, OTUD4 (UniProt Q01804)
# T4 sequence (whole entry): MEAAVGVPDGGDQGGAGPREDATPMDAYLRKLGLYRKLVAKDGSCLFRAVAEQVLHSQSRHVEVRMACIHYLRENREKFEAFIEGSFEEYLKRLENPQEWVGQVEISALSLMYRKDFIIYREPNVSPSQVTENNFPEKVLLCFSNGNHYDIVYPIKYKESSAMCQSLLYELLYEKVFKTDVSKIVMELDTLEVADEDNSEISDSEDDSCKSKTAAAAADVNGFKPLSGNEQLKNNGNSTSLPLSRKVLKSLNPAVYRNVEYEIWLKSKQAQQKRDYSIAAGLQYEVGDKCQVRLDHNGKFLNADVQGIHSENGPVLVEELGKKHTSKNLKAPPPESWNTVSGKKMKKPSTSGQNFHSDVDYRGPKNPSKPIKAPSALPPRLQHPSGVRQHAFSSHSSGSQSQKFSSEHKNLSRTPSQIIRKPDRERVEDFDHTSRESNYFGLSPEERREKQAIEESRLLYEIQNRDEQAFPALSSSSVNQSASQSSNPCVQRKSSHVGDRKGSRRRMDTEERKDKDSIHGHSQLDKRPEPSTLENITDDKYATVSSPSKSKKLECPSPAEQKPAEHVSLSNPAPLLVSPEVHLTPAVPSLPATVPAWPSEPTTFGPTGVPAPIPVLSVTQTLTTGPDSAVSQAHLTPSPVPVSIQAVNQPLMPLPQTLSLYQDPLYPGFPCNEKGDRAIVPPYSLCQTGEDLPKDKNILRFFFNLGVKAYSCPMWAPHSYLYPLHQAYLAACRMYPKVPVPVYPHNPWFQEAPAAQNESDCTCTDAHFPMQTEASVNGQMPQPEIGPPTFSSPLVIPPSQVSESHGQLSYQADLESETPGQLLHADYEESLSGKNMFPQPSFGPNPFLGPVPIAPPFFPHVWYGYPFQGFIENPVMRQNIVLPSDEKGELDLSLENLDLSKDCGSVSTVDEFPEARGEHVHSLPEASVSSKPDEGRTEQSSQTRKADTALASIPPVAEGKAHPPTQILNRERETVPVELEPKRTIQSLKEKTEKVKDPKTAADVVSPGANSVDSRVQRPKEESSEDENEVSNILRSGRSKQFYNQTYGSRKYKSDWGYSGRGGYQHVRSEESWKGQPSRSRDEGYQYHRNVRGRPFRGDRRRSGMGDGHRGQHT
# How it was run: as §1
# OTUD5 = target: T5, OTUD5 (UniProt Q96G74)
# T5 sequence (whole entry): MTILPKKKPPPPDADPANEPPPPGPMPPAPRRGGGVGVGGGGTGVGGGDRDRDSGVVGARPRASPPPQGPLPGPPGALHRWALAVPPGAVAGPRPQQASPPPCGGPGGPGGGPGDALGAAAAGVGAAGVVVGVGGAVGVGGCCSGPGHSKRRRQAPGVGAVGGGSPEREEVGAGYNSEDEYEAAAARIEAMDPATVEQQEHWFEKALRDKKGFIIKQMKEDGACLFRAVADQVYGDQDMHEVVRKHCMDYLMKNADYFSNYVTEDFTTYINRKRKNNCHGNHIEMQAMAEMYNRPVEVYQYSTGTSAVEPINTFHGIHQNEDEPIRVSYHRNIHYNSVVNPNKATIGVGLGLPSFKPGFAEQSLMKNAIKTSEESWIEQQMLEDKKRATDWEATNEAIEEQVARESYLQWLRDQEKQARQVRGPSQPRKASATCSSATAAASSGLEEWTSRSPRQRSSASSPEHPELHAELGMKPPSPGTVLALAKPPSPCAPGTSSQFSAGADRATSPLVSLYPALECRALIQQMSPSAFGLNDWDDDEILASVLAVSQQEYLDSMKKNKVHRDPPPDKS
# How it was run: as §1
# Chain of EIF3F (O00303 whole entry): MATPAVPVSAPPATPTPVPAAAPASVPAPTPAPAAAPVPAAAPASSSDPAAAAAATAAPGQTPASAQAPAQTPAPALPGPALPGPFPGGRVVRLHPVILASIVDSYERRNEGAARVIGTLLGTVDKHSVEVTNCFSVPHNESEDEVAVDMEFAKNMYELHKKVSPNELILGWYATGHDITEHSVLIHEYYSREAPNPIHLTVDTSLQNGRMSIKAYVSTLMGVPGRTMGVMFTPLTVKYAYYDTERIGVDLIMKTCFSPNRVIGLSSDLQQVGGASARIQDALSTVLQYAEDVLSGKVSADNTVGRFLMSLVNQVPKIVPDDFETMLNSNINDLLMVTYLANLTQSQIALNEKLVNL
# Chain of EIF3H (O15372 whole entry): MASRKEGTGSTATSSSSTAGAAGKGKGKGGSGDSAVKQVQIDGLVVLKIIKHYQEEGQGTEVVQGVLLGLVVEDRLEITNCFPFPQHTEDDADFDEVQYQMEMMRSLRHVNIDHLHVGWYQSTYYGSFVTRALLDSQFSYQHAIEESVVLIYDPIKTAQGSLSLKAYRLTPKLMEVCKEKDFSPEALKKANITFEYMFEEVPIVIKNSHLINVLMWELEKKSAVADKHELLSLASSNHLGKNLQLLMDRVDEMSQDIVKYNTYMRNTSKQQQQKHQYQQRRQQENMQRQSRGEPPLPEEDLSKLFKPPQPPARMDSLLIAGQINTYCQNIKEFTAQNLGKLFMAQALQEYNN
# Chain of ATXN3 (P54252 whole entry): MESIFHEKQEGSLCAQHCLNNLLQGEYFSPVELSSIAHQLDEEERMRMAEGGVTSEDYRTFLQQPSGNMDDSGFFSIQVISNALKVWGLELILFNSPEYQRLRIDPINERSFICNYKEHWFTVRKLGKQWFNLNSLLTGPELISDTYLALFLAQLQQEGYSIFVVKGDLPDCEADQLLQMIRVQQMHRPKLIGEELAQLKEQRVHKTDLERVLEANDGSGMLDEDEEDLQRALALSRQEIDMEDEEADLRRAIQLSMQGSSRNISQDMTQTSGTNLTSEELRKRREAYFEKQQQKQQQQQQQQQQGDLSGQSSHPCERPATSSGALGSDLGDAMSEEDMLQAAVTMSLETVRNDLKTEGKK
# Chain of OTUB1 (Q96FW1 whole entry): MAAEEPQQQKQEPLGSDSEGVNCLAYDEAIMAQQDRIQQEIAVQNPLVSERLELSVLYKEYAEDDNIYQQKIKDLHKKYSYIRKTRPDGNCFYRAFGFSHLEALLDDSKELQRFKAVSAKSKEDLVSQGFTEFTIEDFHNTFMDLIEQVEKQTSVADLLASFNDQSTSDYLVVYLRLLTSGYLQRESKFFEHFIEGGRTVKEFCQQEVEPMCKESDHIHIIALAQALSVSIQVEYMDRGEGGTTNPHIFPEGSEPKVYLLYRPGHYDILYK
smiles,measurement,setting,value
CS(=O)(=O)c1ccc(CNC(=O)CCl)cc1,log2 ratio of Biotin-Ahx-Ub-VS probe labelling,ALG13,-0.0665
same,log2 ratio of Biotin-Ahx-Ub-VS probe labelling,ATXN3,-0.381
same,log2 ratio of Biotin-Ahx-Ub-VS probe labelling,BAP1,-3.17 (active)
same,log2 ratio of Biotin-Ahx-Ub-VS probe labelling,EIF3F,-0.177
same,log2 ratio of Biotin-Ahx-Ub-VS probe labelling,EIF3H,-0.0369
same,log2 ratio of Biotin-Ahx-Ub-VS probe labelling,FAM105A,-0.0581
same,log2 ratio of Biotin-Ahx-Ub-VS probe labelling,OTUB1,-0.0582
same,log2 ratio of Biotin-Ahx-Ub-VS probe labelling,OTUD4,-0.317
same,log2 ratio of Biotin-Ahx-Ub-VS probe labelling,OTUD5,-0.368
